The target of assay [1] is human Beta-secretase (BACE), BACE1 (gene 23621) (UniProt P56817). The assay can be described thus: NVS_ENZ_hBACE: NovaScreen (NVS) Enzymatic Assay for human Beta-secretase (BACE) (AID 2283140).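 Also: hits are inhibitors that reduce fluorescent substrate signal versus DMSO.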 Put shortly: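 Cell-free assay of recombinant Sf9-expressed human BACE with fluorescent substrate, read by fluorescence intensity after 1 h. Primary screen in duplicate at 25 uM; actives then run in concentration series; loss of signal relative to DMSO.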

The target in assay [2] is human AKT serine/threonine Kinase 2 (AKT2), AKT2 (gene 208) (UniProt P31751). Briefly: NVS_ENZ_hAKT2: NovaScreen (NVS) Enzymatic Assay for human AKT serine/threonine Kinase 2 (AKT2) (AID 2283141). The method, boiled down:
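Cell-free fluorescence/electrophoretic mobility shift readout of recombinant human AKT2 activity, 1 h after chemical dosing. Duplicate primary screen at 25 uM, then singleton concentration-response up to 50 uM; loss of signal versus DMSO baseline.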

In assay [3] the target is human Colony Stimulating Factor 1 Receptor (CSF1R), CSF1R (gene 1436) (UniProt P07333). The assay can be described thus: NVS_ENZ_hCSF1R: NovaScreen (NVS) Enzymatic Assay for human Colony Stimulating Factor 1 Receptor (CSF1R) (AID 2283150). Put shortly: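 Cell-free recombinant human CSF1R kinase with fluorescent substrate, product separated by electrophoretic mobility shift; read 1 h after dosing. Primary screen at 25 uM in duplicate, actives then in concentration-response up to 50 uM, relative to DMSO.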
human Colony Stimulating Factor 1 Receptor (CSF1R), CSF1R (gene 1436), sequence (P07333 whole entry, looked up): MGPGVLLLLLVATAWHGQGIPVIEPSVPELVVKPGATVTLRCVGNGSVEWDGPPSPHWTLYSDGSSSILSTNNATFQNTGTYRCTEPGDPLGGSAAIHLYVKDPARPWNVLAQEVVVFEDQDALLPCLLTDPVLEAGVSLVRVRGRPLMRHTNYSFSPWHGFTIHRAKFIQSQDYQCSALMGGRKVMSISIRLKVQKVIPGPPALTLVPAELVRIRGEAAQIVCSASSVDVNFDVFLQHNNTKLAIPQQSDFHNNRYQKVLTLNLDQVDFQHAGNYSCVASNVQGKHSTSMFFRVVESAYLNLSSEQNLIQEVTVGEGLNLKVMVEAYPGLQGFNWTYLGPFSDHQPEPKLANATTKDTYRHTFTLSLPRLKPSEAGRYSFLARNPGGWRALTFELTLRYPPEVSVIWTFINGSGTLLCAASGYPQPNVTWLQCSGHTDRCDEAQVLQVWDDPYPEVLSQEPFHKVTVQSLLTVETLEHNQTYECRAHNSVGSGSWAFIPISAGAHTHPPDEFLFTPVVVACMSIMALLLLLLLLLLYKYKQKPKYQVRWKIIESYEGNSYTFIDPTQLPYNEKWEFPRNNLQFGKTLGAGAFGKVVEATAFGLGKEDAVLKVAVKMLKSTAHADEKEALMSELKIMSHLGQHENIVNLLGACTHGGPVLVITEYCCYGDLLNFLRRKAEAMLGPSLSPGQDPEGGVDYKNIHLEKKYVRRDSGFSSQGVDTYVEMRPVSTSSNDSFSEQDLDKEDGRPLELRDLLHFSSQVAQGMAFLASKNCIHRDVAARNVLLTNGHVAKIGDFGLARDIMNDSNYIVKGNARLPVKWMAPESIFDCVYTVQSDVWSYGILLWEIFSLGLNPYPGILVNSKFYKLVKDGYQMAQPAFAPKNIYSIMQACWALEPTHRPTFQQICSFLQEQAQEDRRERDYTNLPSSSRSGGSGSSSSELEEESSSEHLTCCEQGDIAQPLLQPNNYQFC

Assay [4] concerns the target human Fibroblast Growth Factor Receptor 1 (FGFR1), FGFR1 (gene 2260) (UniProt P11362). The assay can be described thus: NVS_ENZ_hFGFR1: NovaScreen (NVS) Enzymatic Assay for human Fibroblast Growth Factor Receptor 1 (FGFR1) (AID 2283159).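 As to AC50: hits lower the signal so potencies describe inhibitors of the kinase.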 The method, boiled down:
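Cell-free recombinant kinase with fluorescent substrate, product separated by electrophoretic mobility shift; read 1 hour after dosing, loss of signal relative to DMSO. Initial screen in duplicate at 25 uM, actives followed in concentration series.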

The target of assay [5] is Protein deacetylase HDAC6 (Homo sapiens) (UniProt Q9UBN7). Briefly: NVS_ENZ_hHDAC6: NovaScreen (NVS) Enzymatic Assay for human Histone Deacetylase 6 (HDAC6) (AID 2283164). Put shortly:
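Recombinant human HDAC6 with fluorescent substrate, 1 h; product separated from substrate by electrophoretic mobility shift. Primary screen in duplicate at 25 uM; actives retested singly in concentration-response up to 50 uM, fitted relative to DMSO.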

Assay [6] addresses human Casein Kinase 1-delta (CK1D), CSNK1D (gene 1453) (UniProt P48730). The assay can be described thus: NVS_ENZ_hCK1D: NovaScreen (NVS) Enzymatic Assay for human Casein Kinase 1-delta (CK1D) (AID 2283148). Put shortly:
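Recombinant human CK1-delta, cell-free; fluorescent substrate with electrophoretic mobility-shift separation of product, read 1 h after dosing. Single 25 uM duplicate screen, then concentration-response up to 50 uM; loss of signal vs DMSO.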

For assay [7], the target named is human Ephrin type-B Receptor 2 (EphB2), EPHB2 (gene 2048) (UniProt P29323). Briefly: NVS_ENZ_hEphB2: NovaScreen (NVS) Enzymatic Assay for human Ephrin type-B Receptor 2 (EphB2) (AID 2283156). The method, boiled down: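 Recombinant kinase with fluorescent substrate, product separated by electrophoretic mobility shift, read 1 h after dosing. Duplicate 25 uM screen, then singleton concentration-response to 50 uM max; loss of signal versus DMSO.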

Assay [8] has as its target human FYN Proto-Oncogene, Src family Tyrosine Kinase (Fyn), FYN (gene 2534) (UniProt P06241). Briefly: NVS_ENZ_hFyn: NovaScreen (NVS) Enzymatic Assay for human FYN Proto-Oncogene, Src family Tyrosine Kinase (Fyn) (AID 2283161). Put shortly: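 Recombinant enzyme with fluorescent substrate, product separated by electrophoretic mobility shift; read 1 h after dosing. Duplicate 25 uM single-point screen, actives retested in concentration series; loss of signal vs DMSO.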

Assay [9] deals with human Caspase 8 (CASP8), CASP8 (gene 841) (UniProt Q14790). Briefly: NVS_ENZ_hCASP8: NovaScreen (NVS) Enzymatic Assay for human Caspase 8 (CASP8) (AID 2283146). Put shortly: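 E. coli-expressed enzyme was used in a cell-free fluorogenic substrate assay read 1 h after dosing. Loss of signal was scored relative to DMSO, and the primary screen was run in duplicate at 25 uM.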
human Caspase 8 (CASP8), CASP8 (gene 841), sequence (Q14790 whole entry, looked up): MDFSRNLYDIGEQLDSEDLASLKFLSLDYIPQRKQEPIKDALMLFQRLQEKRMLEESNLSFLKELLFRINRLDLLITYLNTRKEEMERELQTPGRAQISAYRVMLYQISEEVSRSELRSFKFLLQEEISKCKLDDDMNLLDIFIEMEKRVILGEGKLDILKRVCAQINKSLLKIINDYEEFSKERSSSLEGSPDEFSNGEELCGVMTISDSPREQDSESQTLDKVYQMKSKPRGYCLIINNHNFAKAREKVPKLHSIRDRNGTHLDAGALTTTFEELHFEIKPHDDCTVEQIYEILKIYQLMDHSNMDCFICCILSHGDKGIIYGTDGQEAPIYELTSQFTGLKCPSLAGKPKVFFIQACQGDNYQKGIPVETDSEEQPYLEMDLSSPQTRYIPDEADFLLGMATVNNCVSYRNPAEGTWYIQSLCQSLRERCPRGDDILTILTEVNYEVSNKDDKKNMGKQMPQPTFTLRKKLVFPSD
In assay [10] the target is Histone deacetylase 3 (Homo sapiens) (UniProt O15379). The assay can be described thus: NVS_ENZ_hHDAC3: NovaScreen (NVS) Enzymatic Assay for human Histone Deacetylase 3 (HDAC3) (AID 2283163). Put shortly:
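Recombinant human HDAC3 with fluorescent substrate, 1 h after dosing; product separated from substrate by electrophoretic mobility shift and read by fluorescence. Primary screen at 25 uM in duplicate; actives (e.g. ≥30% inhibition) retested in concentration-response up to 50 uM.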

In assay [11] the target is human Dual Specificity Protein Phosphatase 3 (DUSP3), DUSP3 (gene 1845) (UniProt P51452). The assay can be described thus: NVS_ENZ_hDUSP3: NovaScreen (NVS) Enzymatic Assay for human Dual Specificity Protein Phosphatase 3 (DUSP3) (AID 2283152).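 Also: phosphatase activity of recombinant human DUSP3 on a fluorogenic substrate without cells.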 Put shortly:
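Cell-free assay with recombinant human DUSP3 and fluorogenic substrate, read by fluorescence intensity. Primary screen ran duplicate at 25 uM; actives followed up in concentration series; loss of signal versus DMSO scored.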

The target of assay [12] is human Esterase Plasma (ES), BCHE (gene 590) (UniProt P06276). The assay can be described thus: NVS_ENZ_hES: NovaScreen (NVS) Enzymatic Assay for human Esterase Plasma (ES) (AID 2283157). The method, boiled down: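 Esterase from human plasma, cell-free, colorimetric absorbance read 0.25 h after dosing. Screened at 25 uM in duplicate, with threshold-passing chemicals run in concentration-response up to 50 uM; loss of signal fitted versus DMSO.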
human Esterase Plasma (ES), BCHE (gene 590), sequence (P06276 whole entry, looked up): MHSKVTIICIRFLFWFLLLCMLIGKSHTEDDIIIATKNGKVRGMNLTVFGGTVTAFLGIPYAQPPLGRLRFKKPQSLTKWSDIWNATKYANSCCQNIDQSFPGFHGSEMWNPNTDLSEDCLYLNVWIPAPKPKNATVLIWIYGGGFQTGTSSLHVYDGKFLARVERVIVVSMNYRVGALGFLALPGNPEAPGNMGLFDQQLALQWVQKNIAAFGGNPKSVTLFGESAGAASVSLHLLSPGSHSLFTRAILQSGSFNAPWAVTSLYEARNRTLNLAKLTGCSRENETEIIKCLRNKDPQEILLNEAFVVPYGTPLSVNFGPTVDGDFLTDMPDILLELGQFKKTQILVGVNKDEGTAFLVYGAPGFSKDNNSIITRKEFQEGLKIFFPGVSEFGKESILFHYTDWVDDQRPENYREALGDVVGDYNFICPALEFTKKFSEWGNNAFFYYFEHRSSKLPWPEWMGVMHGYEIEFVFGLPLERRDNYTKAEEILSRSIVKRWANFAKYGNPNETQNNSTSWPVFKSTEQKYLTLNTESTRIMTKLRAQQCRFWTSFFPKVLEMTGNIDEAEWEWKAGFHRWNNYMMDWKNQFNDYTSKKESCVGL

In assay [13] the target is human Ephrin type-B Receptor 1 (EphB1), EPHB1 (gene 2047) (UniProt P54762). Briefly: NVS_ENZ_hEphB1: NovaScreen (NVS) Enzymatic Assay for human Ephrin type-B Receptor 1 (EphB1) (AID 2283154). The method, boiled down: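 Cell-free kinase assay with recombinant enzyme, fluorescent substrate and electrophoretic mobility-shift separation of substrate and product; read 1 h after dosing. Single-concentration duplicate screen at 25 uM; loss of signal versus DMSO baseline.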

The target of assay [14] is human Ephrin type-A Receptor 2 (EphA2), EPHA2 (gene 1969) (UniProt P29317). Briefly: NVS_ENZ_hEphA2: NovaScreen (NVS) Enzymatic Assay for human Ephrin type-A Receptor 2 (EphA2) (AID 2283155). The method, boiled down:
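Cell-free recombinant EphA2 kinase with specific substrate, 1 h, fluorescence with electrophoretic mobility-shift separation of substrate and product. Primary screen at 25 uM in duplicate; hits retested in singleton concentration-response up to 50 uM, referenced to DMSO.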

Assay [15] concerns the target human Ephrin type-A Receptor 1 (EphA1), EPHA1 (gene 2041) (UniProt P21709). Briefly: NVS_ENZ_hEphA1: NovaScreen (NVS) Enzymatic Assay for human Ephrin type-A Receptor 1 (EphA1) (AID 2283158).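 Also: activity is signal loss versus DMSO meaning EphA1 kinase inhibition.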 The method, boiled down:
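Recombinant kinase, fluorescent substrate, mobility-shift separation, fluorescence read at 1 h. Single-point duplicates at 25 uM; hits (e.g., ≥30% inhibition) run singleton concentration-response, max 50 uM. DMSO = negative control/baseline.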

The target in assay [16] is human Elastase, ELANE (gene 1991) (UniProt P08246). Briefly: NVS_ENZ_hElastase: NovaScreen (NVS) Enzymatic Assay for human Elastase (AID 2283153). The method, boiled down:
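Cell-free elastase from human neutrophils, 1.5 h after dosing, activity read by absorbance. Primary screen in duplicate at 25 uM; hits (e.g., 30% inhibition) rerun in singleton concentration-response up to 50 uM, fitted versus DMSO.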

The AC50 is the concentration at which the activity in the assay is half-maximal.

Results filed as inconclusive are left out. Calls of active or inactive are those of the source. The calls were made as follows: active = hit-call score of the fitted dose curve at least 0.9, where 1 is the maximum; inconclusive = response in the unintended direction; inactive = score below 0.9.

Histone deacetylase 3 (Homo sapiens), sequence (O15379 whole entry, looked up): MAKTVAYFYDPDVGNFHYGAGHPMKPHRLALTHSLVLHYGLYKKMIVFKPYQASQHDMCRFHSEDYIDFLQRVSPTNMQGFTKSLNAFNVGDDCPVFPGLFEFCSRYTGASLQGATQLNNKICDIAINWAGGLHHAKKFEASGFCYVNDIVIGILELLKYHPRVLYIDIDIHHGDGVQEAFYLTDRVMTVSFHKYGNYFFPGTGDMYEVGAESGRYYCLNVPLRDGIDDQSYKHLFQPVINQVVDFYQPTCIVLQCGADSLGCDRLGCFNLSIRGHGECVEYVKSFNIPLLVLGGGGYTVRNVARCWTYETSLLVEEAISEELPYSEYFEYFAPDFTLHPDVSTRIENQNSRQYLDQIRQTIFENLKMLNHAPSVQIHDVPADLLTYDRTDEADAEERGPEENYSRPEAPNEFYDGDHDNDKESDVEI
human Casein Kinase 1-delta (CK1D), CSNK1D (gene 1453), sequence (P48730 whole entry, looked up): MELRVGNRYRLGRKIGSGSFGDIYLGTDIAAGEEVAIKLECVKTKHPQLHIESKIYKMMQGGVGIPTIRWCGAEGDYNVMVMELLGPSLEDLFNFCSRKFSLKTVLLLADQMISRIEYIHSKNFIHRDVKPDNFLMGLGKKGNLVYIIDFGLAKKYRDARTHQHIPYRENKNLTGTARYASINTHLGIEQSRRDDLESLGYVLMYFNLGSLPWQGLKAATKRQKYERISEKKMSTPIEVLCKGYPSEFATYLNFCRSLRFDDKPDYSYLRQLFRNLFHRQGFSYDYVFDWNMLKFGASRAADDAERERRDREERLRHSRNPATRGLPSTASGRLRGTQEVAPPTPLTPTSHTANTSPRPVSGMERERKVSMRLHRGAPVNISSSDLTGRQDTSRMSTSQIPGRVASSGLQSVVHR
human Ephrin type-A Receptor 1 (EphA1), EPHA1 (gene 2041), sequence (P21709 whole entry, looked up): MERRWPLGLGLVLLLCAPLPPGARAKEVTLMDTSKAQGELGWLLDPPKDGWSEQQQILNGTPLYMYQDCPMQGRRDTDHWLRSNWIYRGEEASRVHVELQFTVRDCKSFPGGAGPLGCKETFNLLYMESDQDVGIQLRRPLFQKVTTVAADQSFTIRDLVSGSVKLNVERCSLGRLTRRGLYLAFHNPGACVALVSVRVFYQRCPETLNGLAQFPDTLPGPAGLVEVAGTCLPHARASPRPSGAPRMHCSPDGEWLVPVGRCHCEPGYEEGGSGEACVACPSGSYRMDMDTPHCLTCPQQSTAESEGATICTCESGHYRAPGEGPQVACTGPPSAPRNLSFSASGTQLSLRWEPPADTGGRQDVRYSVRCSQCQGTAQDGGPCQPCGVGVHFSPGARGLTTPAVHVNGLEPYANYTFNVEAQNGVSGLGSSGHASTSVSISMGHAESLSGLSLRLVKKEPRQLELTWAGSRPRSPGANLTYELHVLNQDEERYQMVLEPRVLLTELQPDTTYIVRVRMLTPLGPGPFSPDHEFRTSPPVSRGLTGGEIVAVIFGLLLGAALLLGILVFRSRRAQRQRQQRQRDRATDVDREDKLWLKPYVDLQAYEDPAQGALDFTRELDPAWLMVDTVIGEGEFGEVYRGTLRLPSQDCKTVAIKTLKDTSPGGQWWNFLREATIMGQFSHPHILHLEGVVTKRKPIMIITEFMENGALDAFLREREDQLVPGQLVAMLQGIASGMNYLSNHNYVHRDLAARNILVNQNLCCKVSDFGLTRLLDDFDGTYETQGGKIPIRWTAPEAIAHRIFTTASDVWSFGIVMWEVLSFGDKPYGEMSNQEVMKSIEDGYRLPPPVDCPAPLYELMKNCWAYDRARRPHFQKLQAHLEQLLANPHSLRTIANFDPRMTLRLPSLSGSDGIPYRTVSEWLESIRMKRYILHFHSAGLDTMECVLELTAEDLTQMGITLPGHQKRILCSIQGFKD
human Dual Specificity Protein Phosphatase 3 (DUSP3), DUSP3 (gene 1845), sequence (P51452 whole entry, looked up): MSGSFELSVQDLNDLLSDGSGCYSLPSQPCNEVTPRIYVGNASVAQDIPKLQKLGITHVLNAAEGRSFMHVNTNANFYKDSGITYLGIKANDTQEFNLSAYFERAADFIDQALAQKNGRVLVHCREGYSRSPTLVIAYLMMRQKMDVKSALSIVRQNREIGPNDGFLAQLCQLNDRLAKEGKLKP
human Fibroblast Growth Factor Receptor 1 (FGFR1), FGFR1 (gene 2260), sequence (P11362 whole entry, looked up): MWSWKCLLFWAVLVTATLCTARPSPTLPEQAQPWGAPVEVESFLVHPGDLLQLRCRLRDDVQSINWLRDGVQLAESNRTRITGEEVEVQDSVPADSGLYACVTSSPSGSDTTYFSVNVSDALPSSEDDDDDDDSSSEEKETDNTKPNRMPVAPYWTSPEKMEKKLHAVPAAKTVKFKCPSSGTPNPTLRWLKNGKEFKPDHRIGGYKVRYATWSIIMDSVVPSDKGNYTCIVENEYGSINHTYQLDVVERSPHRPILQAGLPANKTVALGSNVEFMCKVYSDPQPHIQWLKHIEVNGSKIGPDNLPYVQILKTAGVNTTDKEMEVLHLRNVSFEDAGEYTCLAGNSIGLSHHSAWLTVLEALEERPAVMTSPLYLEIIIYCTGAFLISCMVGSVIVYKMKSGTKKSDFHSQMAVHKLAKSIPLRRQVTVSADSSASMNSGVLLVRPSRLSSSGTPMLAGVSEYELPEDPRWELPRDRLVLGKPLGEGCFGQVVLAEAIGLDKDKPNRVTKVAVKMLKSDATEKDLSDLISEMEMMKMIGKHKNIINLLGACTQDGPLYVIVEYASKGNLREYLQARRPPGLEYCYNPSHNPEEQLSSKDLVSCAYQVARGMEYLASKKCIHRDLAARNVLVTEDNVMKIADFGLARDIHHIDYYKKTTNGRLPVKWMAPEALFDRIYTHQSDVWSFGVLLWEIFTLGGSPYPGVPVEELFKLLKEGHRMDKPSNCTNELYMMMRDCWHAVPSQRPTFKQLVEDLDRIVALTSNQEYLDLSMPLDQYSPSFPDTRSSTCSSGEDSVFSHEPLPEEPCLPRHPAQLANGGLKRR

Regarding `O=S(=O)(O)C(F)(F)C(F)(F)C(F)(F)C(F)(F)C(F)(F)C(F)(F)F`, the AC50 in assay [1] is 1.85 µM (active). Moreover, the compound was called inactive in [2], in assay [3], in [4] and in [5].

On to `N#Cc1ccc(N(CC(N)=O)CC(F)(F)F)cc1C(F)(F)F`, for which, in [2], the result was inactive.

For the compound `Oc1ccc(C(c2ccc(O)cc2)(C(F)(F)F)C(F)(F)F)cc1`, the result in assay [1], in [6], in assay [3], in [7] and in assay [8] was inactive.

Take `CO/C=C(/C(=O)OC)c1ccccc1COc1cccc(C(F)(F)F)n1`: in assay [9], the outcome was inactive.

Consider `Nn1cnnc1`, for which the outcome in assay [10] was inactive.

As to `Clc1ccc(C(c2ccccc2Cl)C(Cl)(Cl)Cl)cc1` (stereo not drawn), the compound was classed as inactive in [4].

`CCOP(=S)(OCC)SCSC(C)(C)C`: in assay [10], the compound was called inactive.

On to `CCCCCCCCOC(=O)c1ccccc1C(=O)OCCCCCCCC`, for which the compound was called inactive in assay [11].

In the case of `CCOCCOC(C)=O`, the compound was classed as inactive in assay [5].

`O=C(N[C@H]1CN2CCC1CC2)c1cc2ccoc2cn1`: the result in [12] and in assay [4] was inactive.

In the case of `Cc1ccccc1CO[C@@H]1C[C@@]2(C(C)C)CC[C@]1(C)O2`, the outcome in assay [13] and in assay [4] was inactive. Further, the AC50 in assay [12] is 9.07 µM (active).

Consider `c1cc2ccc3cccc4ccc(c1)c2c34`, for which the compound was called inactive in assay [4], in assay [10] and in assay [5].

On to `O=C(NC(=O)c1c(F)cccc1F)Nc1cc(Cl)c(OC(F)(F)C(F)F)c(Cl)c1`, for which the compound was called inactive in assay [6], in [14] and in [15].

As to `C=CC(=O)NCNC(=O)C=C`, the outcome in assay [4] was inactive.

`CN(C)c1nc(=O)n(C2CCCCC2)c(=O)n1C`: in assay [13], the outcome was inactive.

With `CC(c1ccc(O)cc1)(c1ccc(O)cc1)c1ccc(O)cc1`, in assay [4], the AC50 is 25 µM (active).

As for `CCCCCCCCCC[N+](C)(C)CCCCCCCCCC`, the AC50 in assay [11] is 26.3 µM (active); in assay [12] it was 25 µM (active); in [15], 19.7 µM (active).

As to `NS(=O)(=O)C(F)(F)C(F)(F)C(F)(F)C(F)(F)C(F)(F)C(F)(F)C(F)(F)C(F)(F)F`, in assay [16], the compound was classed as inactive.

As for `C1CC2OC2CC1C1CO1` (stereo not drawn), the call in [3] was inactive.

`ClC1=C(Cl)[C@]2(Cl)[C@@H]3[C@@H]4C[C@@H]([C@H]5O[C@@H]45)[C@@H]3[C@@]1(Cl)C2(Cl)Cl`: the outcome in assay [9] and in assay [3] was inactive. Moreover, the AC50 in assay [11] was 46.6 µM (active); in assay [16], 37.5 µM (active).

For the compound `O=S(=O)(O)C(F)(F)C(F)(F)C(F)(F)C(F)(F)F`, the compound was classed as inactive in assay [4].

`CCC(C)c1cc([N+](=O)[O-])cc([N+](=O)[O-])c1O` (stereo not drawn): the call in assay [9], in assay [6] and in [4] was inactive.

For `Cc1cccc([N+](=O)[O-])c1`, the call in assay [15] and in assay [4] was inactive.

For the compound `O=NN(c1ccccc1)c1ccccc1`, the result in assay [6] was inactive.

On to `CCNc1nc(NC(C)C)nc(SC)n1`, for which, in [6], the AC50 was 16.3 µM (active).

Values taken from PubChem BioAssay (EPA / NIEHS).
